Screening data as filed in PubChem BioAssay.
Mot1-301 SUMO – SUMOylation pathway inhibition by Mot1-301 growth rescue; AID 2716; growth rescue, % at 18.8 µM; hit rate 1% among 320,000; S. cerevisiae Mot1-301 growth rescue, ATP luminescence, 38.5C; percent above DMSO median, 100 means doubled;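 active = every valid replicate shows activation above 250% relative to neutral control wells; inactive = the rest, any valid replicate at or below 250%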;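 note: OY570 slx delta 5 strain wells were the positive control but not used for scaling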
NLRP3 yeast inh – NALP3 inhibition in yeast | Yeast reconstituted NLRP3/ASC/caspase-1, beta-gal luminescence, 24 h | inhibition, % at 10 µM | hit rate 0.39% among 330,000 | AID 2825;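 active = inhibition of 50% or more; inactive = inhibition below 50%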;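 note: plate controls were induced DMSO wells for no effect and uninduced yeast grown without galactose for full effect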
PolyA inhibitor – yeast polyadenylation inhibition; activity score, % at 12 µM; hit rate 0.02% among 300,000; S. cerevisiae SKY197-pL101 polyadenylation reporter, beta-gal luminescence; efflux-impaired pdr1/pdr3 knockout yeast; score 100 = 6 SD above DMSO;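 active = lowest replicate activity score at least 50, where 100 means six control SD above control mean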;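 note: yeast exposed to compound for 9 h at 30 °C; higher score means more reporter readthrough which indicates perturbed polyadenylation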
NALP1 yeast inh – inhibitors of NALP1 inflammasome in yeast. S. cerevisiae NALP1/ASC/caspase-1 growth, X-gal OD620, 72 h. inhibition, % at 10 µM. hit rate 0.61% among 280,000. AID 2071; in the data active = inhibition mostly above about 24%, no sharp cut-off; inactive = mostly below about 32%
An asterisk follows results filed as active; i = inactive; . = no result shown. Shown are actives, neighbours in structure and some others; about 1.8% of the full set was active somewhere.

SMILES | Mot1-301 SUMO | NLRP3 yeast inh | PolyA inhibitor | NALP1 yeast inh
O=C(CNC(=O)c1cccs1)N/N=C/c1ccco1 | 1 | 13 | 22 | 29*
COc1ccc(NC(=O)CN2CCN(CC(=O)Nc3ccccc3OC)CC2)c(OC)c1 | . | 14 | -2 | 15
N=c1n(CCN2CCCCC2)c2ccccc2n1CC(O)c1ccc(Cl)c(Cl)c1 (stereo unspecified) | 5 | 22 | -11 | 43*
COc1ccc(NC(=O)NNC(=O)COc2ccc3cc(Br)ccc3c2)cc1OC | -8 | -7 | 8 | 30*
COc1ccc(C(=O)NC2CCC(O)CC2)cc1S(=O)(=O)NCc1ccc(Cl)cc1 (stereo unspecified) | 5 | 27 | . | .
Cc1ccc(C(=O)OCC(=O)NCc2ccco2)cc1 | -1 | 20 | 9 | 41*
O=C(COc1ccc(S(=O)(=O)N2CCCC2)cc1Cl)NC1CC1 | 11 | 7 | -5 | .
O=C1c2cccc3cc(Br)cc(c23)C(=O)N1Nc1ccc(Br)cc1 | -3 | 1 | -6 | 28
COc1ccccc1Cn1c(/C=C/c2ccccc2)nc2ccccc21 | 408* | 23 | -20 | 16
CCOC(=O)c1cc2sc(C)cc2n1CC(=O)N1CCOCC1 | -4 | 17 | 12 | 36*
CN(C(=O)CSc1nnc(CNC(=O)c2ccccc2)o1)c1ccccc1 | -3 | 12 | -26 | 2
COc1ccc(-c2nc(C#N)c(NCCCN(C)C)o2)cc1OC | 306* | 20 | 13 | 2
Cn1c(COc2ccc(F)cc2)nc2ccccc21 | -11 | 39 | -7 | 7
Cc1ccccc1OCc1csc(N)n1 | 39 | 24 | -2 | 45*
COc1ccccc1C(=O)N/N=C/c1ccc2c(c1)OCO2 | 301* | 19 | -2 | 18
COc1ccc(-c2cccc(C3CC=CC4C3C(=O)N(Cc3ccccc3)C4c3ccc4ccccc4c3)c2)cc1 (stereo unspecified) | 64 | 32 | -15 | 2
Cc1ccc(NC(=O)C(c2ccccc2)N2CCN(CC(=O)NC3CC3)CC2)cc1Cl (stereo unspecified) | -12 | 15 | . | .
CCC(OC(=O)C1=Cc2ccccc2OC1)C(=O)NCc1ccco1 (stereo unspecified) | -6 | 33 | 21 | 33*
Cc1ccnc(NS(=O)(=O)c2ccc(NS(=O)(=O)c3cc(Cl)ccc3Cl)cc2)n1 | 7 | 5 | 6 | 40*
Cc1ccc(NC(=S)c2ccccc2)cc1 | 324* | 2 | -21 | 16
COc1ccc(CCNC(=O)CN(c2ccccc2OC)S(C)(=O)=O)cc1OC | -1 | -6 | 17 | 14
CCOc1ccc(Cl)cc1S(=O)(=O)n1cnc2cc(C)c(C)cc21 | 7 | 19 | -6 | 41*
Cc1ccccc1/C=N/Nc1ccnc2cc(Cl)ccc12 | -60 | . | -18 | 51*
CCN(CC)c1ccc(C=C2C(=O)OC(C)(C(C)(C)C)OC2=O)cc1 (stereo unspecified) | 0 | 18 | 15 | .
CC(C)c1ccc(CN2CCN(C(=O)CCl)CC2)cc1 | . | . | . | 59*
SMILES | Mot1-301 SUMO | NLRP3 yeast inh | PolyA inhibitor | NALP1 yeast inh
NC(=NCCc1ccccc1)NS(=O)(=O)c1ccc(F)cc1 | -9 | 4 | 11 | 16
Cc1ccc(-n2c3c(c(=O)[nH]c2=S)C(C(F)(F)F)(C(F)(F)F)NC(=O)N3)cc1 | 11 | 8 | 24 | 41*
CCN(CC)S(=O)(=O)c1ccc(C(=O)Nc2ccc3c(c2)OCCO3)cc1 | 4 | 2 | -11 | 26
CCc1nnc(NC(=O)CSc2nnc(CNc3ccc(F)cc3)n2C2CCCCC2)s1 | 34 | 12 | -4 | 32*
CCOC(=O)c1cccc(NC(=O)CSc2nc3cccnc3n2C)c1 | . | -15 | . | 11
CCN(CC)CCN1C(=O)/C(=C\c2ccc(Cl)c([N+](=O)[O-])c2)SC1=Nc1ccc(OC)cc1 | -8 | 39 | -5 | 44*
Cc1cc(C(=O)COc2ccccc2C(N)=O)c(C)n1C | -15 | -12 | -5 | 17
Cc1cccc(C(=O)NNC(=O)c2cc3cc4ccccc4nc3s2)c1 | -2 | 12 | 2 | 8
Cc1cc(C)cc(NC(=O)Cn2nnc(C(=O)NCc3ccc(F)cc3)c2N)c1 | 31 | 5 | 3 | 26
CC(C)Cc1ccc(-c2cc(=O)[nH][nH]2)cc1 | 14 | 2 | -29 | 21
O=C(N/N=C/c1cccc(Oc2ccccc2)c1)c1ccccc1Br | 6 | 19 | -30 | 32*
